Source: PubChem BioAssay (Center for Chemical Genomics, University of Michigan)
TAR Tat displ = HIV-1 TAR-Tat binding disruption; z-score (test concentration not listed); HIV-1 TAR RNA, Tat peptide displacement FRET; stronger effect = higher value; actives 0.6% (n = 100,000); AID 1259389; active means z-score of 3 or more in at least 2 runs
CDC25B-CDK2 inh = human CDC25B-CDK2/CyclinA binding inhibition; HTRF CDC25B-CDK2/CyclinA binding, anti-His/anti-Flag; stronger effect = higher value; actives 0.72% (n = 94,000); z-score (no concentration beside the values); P30305+P24941; AID 1259370; in the data active means z-score above about 3.2
* = called active by the depositor; . = no result shown. The list is not random: actives were taken first. Their share in the collection is about 0.93%.

SMILES	TAR Tat displ	CDC25B-CDK2 inh
CCCCC12CN3CC(C)(CN(C1)C3c1cccnc1)C2=O (stereo not given)	-0.46	-1.03
c1coc(CNCCc2c[nH]c3ccccc23)c1	-0.14	13.5*
CN(C)[C@@H]1C(=O)C(C(N)=O)=C(O)[C@@]2(O)C(=O)C3=C(O)c4c(O)ccc(Cl)c4[C@@](C)(O)[C@H]3C[C@@H]12	12.5*	.
COc1ccc(C[C@@H]2NC[C@@H](O)[C@@H]2OC(C)=O)cc1	2.76	.
CCN1CCN(c2ncc3c(=O)[nH]ccc3n2)CC1	1.25	-0.88
NC(Cc1cc(O)c(O)cc1O)C(=O)O (stereo not given)	.	20.2*
NCCc1cc(O)c(O)cc1O	28.9*	.
Nc1c([N+](=O)[O-])cncc1[N+](=O)[O-]	.	1.68
O=c1oc2ccccc2c(O)c1C(c1ccccc1Cl)c1c(O)c2ccccc2oc1=O	.	-2.28
Cc1ccc(-n2nc(C)c3c2NC(=O)CSC3c2cc(F)cc(F)c2)cc1 (stereo not given)	2.03	-1.92
NCCc1c[nH]c2ccccc12	0.19	-0.02
N#CC1=C(N)Oc2c(c(=O)oc3ccccc23)C1c1ccc(O)cc1 (stereo not given)	.	0.1
Fc1ccc(CNCCc2c[nH]c3ccccc23)cc1F	-0.12	15.8*
CCCOc1ccc(C2SCC(=O)Nc3c2c(=O)[nH]n3C2CCCCC2)cc1 (stereo not given)	2.55	0.19
COc1ccc(CC2NCCc3cc(OC)c(OC)cc32)cc1OC (stereo not given)	37.4*	-0.3
CC(C)NC(=O)N1Cc2ccccc2-n2cccc2C1c1cc(F)cc(F)c1 (stereo not given)	-0.19	.
CCOc1cc(C2SCC(=O)Nc3c2c(C)nn3-c2nc3ccccc3s2)ccc1O (stereo not given)	0.69	-1.08
CN(C)[C@@H]1C(=O)C(C(N)=O)=C(O)[C@@]2(O)C(=O)C3=C(O)c4c(O)cccc4[C@@](C)(O)[C@H]3[C@H](O)[C@@H]12	22.4*	.
COc1cc2c3c(c1O)-c1c(cccc1OC)CC3N(C)CC2 (stereo not given)	-10.8	-0.03
c1ccc2cc(CNCCc3c[nH]c4ccccc34)ccc2c1	.	-1.45
Cc1o[nH]c(=O)c1CC(N)C(=O)O (stereo not given)	.	-1.08
Cc1nn(-c2nc3ccccc3s2)c2c1C(c1ccc(O)c(O)c1)SCC(=O)N2 (stereo not given)	6.47*	-1.95
Cc1cc(C)nc(-n2nc(C)c3c2NC(=O)CSC3c2ccccc2Cl)n1 (stereo not given)	-1.35	-1.3
Fc1ccccc1CNCCc1c[nH]c2ccccc12	0.3	2.32
COc1cc2c(cc1OC)-c1c(OC)c(OC)cc3c1C(C2)N(C)CC3 (stereo not given)	6.26*	-6.7
CCN1CCN(c2nc3ccccc3nc2Cl)CC1	0.55	0.66
COc1ccc(CCNC2(C#N)CCCCC2)cc1OC	.	-0.88
